From PubChem BioAssay (Tox21) come the findings set out here.

Inconclusive results are not listed. Entries that show only a call come without a potency. The source made the active and inactive calls. The call rests on the fitted dose curve; in most records, active means well fitted cell-killing curve with a large enough effect in the repeat runs; inconclusive means weak or mixed curves, or effect the other way; inactive means no such curve, though single readings can be large or run the other way.

The test in a line: qHTS assay to identify small molecule antagonists of the progesterone receptor (PR) signaling pathway - cell viability counter screen (AID 1346798). Further: nearly all actives have a fitted effect of over 50% in size. To be noted: PR-UAS-bla HEK293T viability, CellTiter-Glo luminescence, 16 h; series mostly up to 42.5 µM. An excerpt:
National Center for Advancing Translational Sciences [NCATS]
NIH Chemical Genomics Center [NCGC]
U.S. Environmental Protection Agency [EPA]
National Institutes of Environmental Health Sciences [NIEHS]
National Toxicology Program [NTP]
U.S. Food and Drug Administration [FDA]
Progesterone receptor (PR), a nuclear hormone receptor, plays an important role in development, metabolic homeostasis and reproduction. It is activated by the steroid hormone progesterone. Endocrine disrupting chemicals (EDCs) and their interactions with steroid hormone receptors like PR causes disruption of normal endocrine function. To identify the compounds that inhibit PR signaling, a PR-UAS-bla GripTite cell line i.e. PR-UAS-bla HEK293T (Invitrogen, Carlsbad, CA, USA) containing a beta-lactamase reporter gene under the control of an UAS response element was used to screen Tox21 10K compound library. The cytotoxicity of the Tox21 compound library against the PR-bla cell line was tested in parallel by measuring the cell viability using CellTiter-Glo assay in the same wells.
Tox21 Assay Protocol Summary:
PR-UAS-bla HEK293T cells were dispensed at 3,000 cells/4 uL of assay medium containing 2% charcoal stripped FBS per well into black wall/clear-bottom 1536-well plates using a Multidrop Combi (ThermoFisher Scientific, Waltham, MA) dispenser. After the assay plates were incubated at a 37C and 5% CO2 for 4 hr, 23 nL of compounds dissolved in DMSO, positive controls or DMSO only was transferred to the assay plate by a Pintool station (Kalypsys, San Diego, CA), followed by addition of 1 uL of R5020 in assay medium using a Flying Reagent Dispenser (FRD, Aurora Discovery, San Diego, CA). The plates were incubated at 37C and 5% CO2 for 16 hr. Then 1 uL of LiveBLAzer B/G FRET substrate was added using a Flying Reagent Dispenser, the plates were incubated at room temperature for 2 hours, and fluorescence intensity was measured by an Envision plate reader (PerkinElmer, Shelton, CT). For cell viability readout that measures cytotoxicity, 4 uL/well of CellTiter-Glo reagent was added into the assay plates using a FRD. After 30 min incubation at room temperature, the luminescence intensity in the plates was measured using a ViewLux (PerkinElmer) plate reader.
Turning to `CCCC(=O)O[C@]1(C(=O)CO)CC[C@H]2[C@@H]3CCC4=CC(=O)CC[C@]4(C)[C@H]3[C@@H](O)C[C@@]21C`, the Potency entry was “inactive”.

Take `NS(=O)(=O)c1cc(C(=O)O)cc(N2CCCC2)c1Oc1ccccc1`: the Potency entry is “inactive”.

For `Cc1ccc(Cl)cc1Cl`, the Potency entry was “inactive”.

As for `O=C(CCCN1CCC(O)(c2cccc(C(F)(F)F)c2)CC1)c1ccc(F)cc1`, the Potency result was “inactive”.

For `CCCCCCOC(=O)CCCCC(=O)OCCCCCC`, the Potency entry was “inactive”.

Consider `Oc1ccc(C2CNCCc3c2cc(O)c(O)c3Cl)cc1` (stereo not given), for which the Potency result was “inactive”.

As to `N=c1nc(N2CCCCC2)cc(N)n1O`, the Potency entry was “inactive”.

For the compound `NC(=O)c1cn(Cc2c(F)cccc2F)nn1`, the Potency entry was “inactive”.

As to `CCOC(=O)c1cccc(N)c1`, the Potency result was “inactive”.

Regarding `CCN(Cc1ccncc1)C(=O)C(CO)c1ccccc1` (stereo not given), the Potency entry was “inactive”.

As for `CN1CC(=O)NC1=N`, the Potency entry is “inactive”.

For `CCC(C)S` (stereo not given), the activity change, negative = cytotoxicity was -5.62% [at 3.27 µM] (inactive).

Regarding `NS(=O)(=O)c1cc2c(cc1Cl)NC(C1CC3C=CC1C3)NS2(=O)=O` (stereo not given), the Potency result was “inactive”.

In the case of `NC(=O)Nc1ccccc1`, the Potency result was “inactive”.

`CCN1CCC[C@H]1CNC(=O)c1c(O)c(Cl)cc(Cl)c1OC`: the Potency result is “inactive”.

`CC(=O)Nc1c(I)cc(I)c(C(=O)O)c1I`: the Potency result was “inactive”.

Take `CCc1ccc(O)c(OC)c1`: the Potency result was “inactive”.

Turning to `Cc1cnc(NS(=O)(=O)c2ccc(N)cc2)nc1`, the Potency result is “inactive”.

`CCCCNC(=O)NCCCC`: the Potency result was “inactive”.

For `COc1ccc(CCN(C)CCCC(C#N)(c2cc(OC)c(OC)c(OC)c2)C(C)C)cc1OC` (stereo not given), the Potency entry was “inactive”.

For `CC(NC(CCc1ccccc1)C(=O)O)C(=O)N1C(=O)N(C)CC1C(=O)O` (stereo not given), the Potency entry was “inactive”.

In the case of `CCCN(CCC)CCc1cccc2c1CC(=O)N2`, the Potency entry is “inactive”.

Consider `CCc1cccc2c(CCO)c[nH]c12`, for which the Potency entry is “inactive”.

Take `NS(=O)(=O)c1ccc(C(=O)O)cc1`: the Potency result was “inactive”.

On to `CC(C)CNCC(C)C`, for which the Potency entry is “inactive”.

In the case of `N[C@H](C(=O)O)c1ccc(O)cc1`, the Potency result is “inactive”.

On to `Cc1cccc(C)c1NC(=O)C(C)N` (stereo not given), for which the Potency entry was “inactive”.

Turning to `COc1c(N2C[C@@H]3CCCN[C@@H]3C2)c(F)cc2c(=O)c(C(=O)O)cn(C3CC3)c12`, the Potency result is “inactive”.

Turning to `COCCc1ccc(OCC(O)CNC(C)C)cc1` (stereo not given), the Potency result is “inactive”.

In the case of `CC[N+](C)(C)c1cccc(O)c1`, the Potency result was “inactive”.

Consider `N#Cc1ccc(C2CCCc3cncn32)cc1` (stereo not given), for which the Potency result was “inactive”.

As to `NCCCNCCSP(=O)(O)O`, the activity change, negative = cytotoxicity is 1.3% [at 8.39 µM] (inactive).

For `CC(C)(O)C#CC(C)(C)O`, the Potency result was “inactive”.

Turning to `C1CN(CCOCCN2CCOCC2)CCO1`, the Potency result was “inactive”.

Turning to `C=C1CC[C@H]2C[C@@H]1C2(C)C`, the Potency result was “inactive”.

For the compound `Cn1cc(S(C)=O)c(=O)c2ccc(F)cc21` (stereo not given), the Potency result is “inactive”.

For the compound `Cc1cccn2c(=O)c(-c3nnn[nH]3)cnc12`, the Potency result was “inactive”.

In the case of `COc1cc(C(=O)N2CCCCCCC2)cc(OC)c1OC`, the Potency entry was “inactive”.

On to `N=C(N)c1ccccc1`, for which the Potency result is “inactive”.

Consider `CCOC(C)(C)C`, for which the Potency entry is “inactive”.
